Most compounds without a hit are left out; they make up all but 1.6% or so of the library.
RecA intein inh – blocks M. tuberculosis RecA intein splicing; inhibition, % (no concentration beside the values); cell-free RecA intein splicing, fluorescence; P9WHJ3; 0.75% of 290,000 active; in the data active = inhibition above about 30%
Target sequence (P9WHJ3 whole entry, looked up): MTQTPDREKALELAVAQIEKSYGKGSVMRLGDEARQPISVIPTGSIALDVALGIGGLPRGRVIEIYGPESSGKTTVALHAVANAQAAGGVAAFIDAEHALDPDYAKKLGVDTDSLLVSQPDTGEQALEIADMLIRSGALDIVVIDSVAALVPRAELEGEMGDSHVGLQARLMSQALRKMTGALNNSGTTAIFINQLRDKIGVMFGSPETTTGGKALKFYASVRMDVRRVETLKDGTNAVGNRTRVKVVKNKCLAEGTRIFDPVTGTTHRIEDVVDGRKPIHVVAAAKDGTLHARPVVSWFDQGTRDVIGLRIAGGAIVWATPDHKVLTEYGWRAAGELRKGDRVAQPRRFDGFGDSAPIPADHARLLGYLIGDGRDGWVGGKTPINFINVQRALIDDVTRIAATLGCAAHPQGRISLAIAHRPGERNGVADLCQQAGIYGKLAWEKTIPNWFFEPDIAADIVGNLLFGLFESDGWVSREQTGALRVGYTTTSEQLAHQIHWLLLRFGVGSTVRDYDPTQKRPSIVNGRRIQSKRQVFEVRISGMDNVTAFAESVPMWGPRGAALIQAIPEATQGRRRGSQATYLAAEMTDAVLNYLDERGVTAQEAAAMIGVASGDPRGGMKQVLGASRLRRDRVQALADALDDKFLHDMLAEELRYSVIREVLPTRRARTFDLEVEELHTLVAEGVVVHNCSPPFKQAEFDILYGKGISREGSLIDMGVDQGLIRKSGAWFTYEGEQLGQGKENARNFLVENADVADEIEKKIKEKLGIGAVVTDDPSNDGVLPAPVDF
BJeLR viability – BJeLR cell viability loss; BJeLR (HRASV12) viability, CellTiter-Glo ATP luminescence, 48 h; inhibition, % (no concentration beside the values); 0.17% of 300,000 active; in the data active = inhibition above about 50%
Mtb hypoxia inh – Mtb hypoxia fluorescent reporter inhibition; M. tuberculosis hypoxia-regulated fluorescent reporter, fluorescence; fluorescence inhibition, % (concentration not given with the values); 0.1% of 300,000 active; in the data active = fluorescence inhibition mostly above about 23%, no sharp cut-off; inactive = mostly below about 17%
Sa ugtP lethal – kills S. aureus RN4220 lacking UgtP; S. aureus RN4220 ugtP deletion, OD600 growth, 16 h; 0.54% of 330,000 active; growth inhibition, % (concentration not given with the values); in the data active = growth inhibition above about 68%
CCHFV vOTU inh – CCHFV vOTU protease inhibition. AID 651958. inhibition, % at 11.5 µM. Pep-AMC fluorescence. 0.55% of 370,000 active; in the data active = inhibition above about 30%
RN4220 kill – S. aureus RN4220 growth inhibition; AID 1259311; OD600, 16 h; inhibition, % (concentration not given with the values); 0.33% of 330,000 active; in the data active = inhibition above about 85%
Hits are given with their value; 0 = inactive; - = no result shown.

SMILES	RecA intein inh	BJeLR viability	Mtb hypoxia inh	Sa ugtP lethal	CCHFV vOTU inh	RN4220 kill
O=C(Nc1nc2cc3c(cc2s1)OCCO3)c1ccc([N+](=O)[O-])o1	0	0	0	88	0	0
CCN(CC)CCCNC(=O)c1cc(-c2ccccc2)c(N2CCCCC2)s1	0	50.9	0	87.8	0	0
COc1ccc(-c2ccc(C3C(C#N)=C(N)Oc4n[nH]c(C)c43)o2)cc1 (configuration not stated)	-	0	0	0	0	0
COc1ccc(-n2c(-c3ccc(Br)cc3)c[n+]3c2CCc2ccccc2-3)cc1	0	0	-	0	0	0
O=C(NCc1ccccc1)C1=CC(c2coc3ccccc3c2=O)CC(OCCCCO)O1 (configuration not stated)	-	-	0	0	-	0
COc1ccc(C(=O)N2c3ccccc3C=CC2C#N)cc1 (configuration not stated)	0	0	0	0	0	0
CCOC1=C/C(=C/c2c(N)n3nc(-c4ccccc4)sc3nc2=O)C=CC1=O	0	0	0	0	0	0
O=C(Nc1cc(Cl)cc(Cl)c1)Nc1cnccn1	0	0	0	100	0	100
COc1ccc(-c2nnc(NC(=O)c3ccc(S(=O)(=O)N4CCc5ccccc5C4)cc3)o2)cc1	0	76	0	99	-	0
N#C/C(N=Nc1ccccc1O)=N\Nc1ccccc1O	0	56	-	-	0	-
NC1=NC(=O)/C(=C\c2ccc(O)c([N+](=O)[O-])c2)S1	0	0	56	0	0	0
CC1=NNC(=O)/C1=C\c1cn(-c2ccccc2)nc1-c1ccc(Cl)cc1	90	0	0	0	0	0
COc1cc(C2C(C#N)=C(N)Oc3c2c(-c2ccccc2)nn3-c2ccccc2)cc(OC)c1OC (configuration not stated)	69.6	0	0	0	0	0
CCCCCCCC[n+]1cccc(C(=O)N(CC)CC)c1	0	0	0	0	0	0
CCN(CC)c1ccc(/C=N/NC(=O)c2ccco2)cc1	0	0	-	-	0	-
CCOc1ccccc1Nc1nnc(Cc2ccccc2Cl)c(=O)[nH]1	31	0	0	0	0	0
O=S1(=O)CCOCC(CC2CCCCC2)N1Cc1ccccc1Br (configuration not stated)	-	-	0	0	-	0
O=C(NN=Cc1ccc([N+](=O)[O-])o1)C(O)c1ccccc1 (configuration not stated)	-	-	24	0	-	0
CCN1/C(=C/c2ccc3cc(C)ccc3[n+]2CC)Sc2cc(C)ccc21	-	-	-	100	0	100
CCOC1OC(C(=O)N2CCOCC2)=CC(C2CCCCC2)C1CCCO (configuration not stated)	-	-	0	0	-	0
CN1CCN(c2c(F)cc3c(=O)c(C(=O)O)cn4c3c2SCC4)CC1	0	0	-	99	0	99
COc1cccc2c1C(=O)C[C@]1(CCCCC1C)O2 (some centres not stated)	-	-	0	0	-	0
Fc1ccc(NC(=S)Nc2ccc(F)c(Cl)c2)cc1Cl	0	0	-	97	-	108
Cc1[nH]c(=O)nc(SCc2cccc(Cl)c2)c1C#N	0	0	0	0	0	0
COCc1[nH]nc2c1C(c1sccc1C)C(C#N)=C(N)O2 (configuration not stated)	0	0	0	0	0	0
SMILES	RecA intein inh	BJeLR viability	Mtb hypoxia inh	Sa ugtP lethal	CCHFV vOTU inh	RN4220 kill
O=C(NC(=Cc1ccc(Br)cc1)C(=O)N1CCOCC1)c1cccs1	-	-	0	0	-	0
O=C(COc1ccc(Cl)cc1Cl)NNC(=S)NCc1ccco1	0	0	0	0	0	0
Cc1sc(NC(=O)/C=C/C(=O)O)c(C(N)=O)c1-c1ccc(C(C)(C)C)cc1	61.3	0	0	0	0	0
NC(=NOC(=O)C=Cc1ccccc1)c1ccccn1	-	-	0	0	-	0
CCN1C(=O)/C(=C2\C=Cc3ccccc3N2CC)SC1=S	0	0	37	0	0	0
O=C(Cn1c(=O)cnc2ccccc21)Nc1cccc(S(=O)(=O)N2CCCCC2)c1	-	-	0	0	0	0
CC[C@@]1(O)C(=O)OCc2c1cc1n(c2=O)Cc2cc3c(NC(=O)CN)cccc3nc2-1	0	93	0	0	0	0
CCCCCCCCC(=O)NNC(=O)c1c(O)c2ccccc2n(CCC)c1=O	0	0	0	98.0	0	98.1
FC(F)(F)c1cccc(NC(=S)Nc2ccc(Cl)cc2Cl)c1	0	0	0	84	0	98
CCCCCCCC(=O)N1CCN(c2cc3c(cc2F)c(=O)c(C(=O)O)cn3CC)CC1	0	0	0	99	0	95
CC(C)CCN1C(=O)c2ccc(C(=O)Nc3ccc(Br)cc3C(=O)O)cc2C1=O	0	0	0	100	0	98
Cc1c(Cl)cccc1NC(=S)/C(=C(\[O-])c1ccc(Cl)s1)[n+]1ccccc1	37	0	-	0	0	0
O=C1C=C(c2ccc3ccccc3c2)CC(c2ccc(Cl)cc2)C1 (configuration not stated)	-	-	0	0	-	0
O=C(N/N=C/c1ccc([N+](=O)[O-])o1)c1cc2ccccc2o1	0	68	-	-	0	-
O=C(Cn1c(=O)cnc2ccccc21)Nc1cccc(S(=O)(=O)N2CCOCC2)c1	-	-	28.3	0	0	0
Oc1ccccc1N=Cc1sc2ccccc2c1Cl	0	0	36.7	0	0	0
CCCC=C1CCCOC(C(=O)NCc2cc(C)n(C)n2)(C(F)(F)F)C1 (configuration not stated)	-	-	0	0	-	0
CCCCCCn1c(=O)c(C(=O)NN=Cc2cccc(F)c2)c(O)c2ccccc21	-	-	0	100.0	-	0
CC(O)C1CCC2C3CCC4CC(O)CC[C@]4(C)C3C(=NO)C[C@]12C (some centres not stated)	-	-	0	0	-	0
CCCCn1c(N)c(C(=O)OCCOC)c2nc3ccccc3nc21	0	0	0	0	0	0
CCCCCCC[n+]1ccc(-c2cc[n+](CCCCCCC)cc2)cc1	0	0	81	0	0	0
O=C1CCNCCN1C(CO)c1ccccc1 (configuration not stated)	-	-	0	0	-	0
CCCCNc1nc(CC)c2c(c1C#N)CCCC2	0	0	0	81	0	0
O=C(Nc1ccccc1)C1CC=CC2CCN(Cc3ccccc3)C(=O)C21 (configuration not stated)	-	-	0	0	-	0
COc1ccc(S(=O)(=O)N2c3ccc(F)cc3CCC2C)cc1 (configuration not stated)	0	62	0	0	0	0
SMILES	RecA intein inh	BJeLR viability	Mtb hypoxia inh	Sa ugtP lethal	CCHFV vOTU inh	RN4220 kill
O=C1OC(CN(Cc2ccccc2)Cc2ccccc2)CN1N=Cc1ccc([N+](=O)[O-])o1 (configuration not stated)	-	-	0	100	0	0
C=C(C)C(=O)Oc1ccc(N=Nc2ccc(C)cc2)ccc1=O	-	-	0	99.7	0	0
O=C(NCCc1ccc(Cl)cc1)c1ccc(CNc2c(N3CCOCC3)c(=O)c2=O)cc1	0	0	42.1	0	0	0
CCN1CC2C3C(=O)N(Cc4ccccc4)C(=O)C3[C@](C)(C1=O)N2C(=O)c1ccc(C(F)(F)F)cc1 (some centres not stated)	-	-	0	0	-	0
COC(=O)[C@@]1(Cc2ccc(OC)cc2)C2c3cc(C(=O)N4CCCC4)n(CCn4cc([N+](=O)[O-])nc4C)c3CC2CN1C(=O)c1ccccc1 (some centres not stated)	-	-	0	0	-	0
CCOC(=O)C1(C(=O)OCC)COC(=O)C1CN1Cc2cc3ccccc3nc2C1 (configuration not stated)	-	-	-	-	0	-

Assay outcomes from PubChem BioAssay.
